Records with an inconclusive call do not appear. Entries that show only a call come without a potency. Calls of active or inactive are those of the source. Unless noted, calls follow the shape of the dose curve; as a rule, active = well fitted curve in the direction sought with a large enough effect; inconclusive = small, poorly fitted or top-dose-only effect, or another doubt; inactive = no such curve, though single readings can be large; an effect the other way counts as inactive or inconclusive.
Tests used:
[1] = Confirmatory screen GU Rhodamine qHTS for Zika virus inhibitors qHTS (AID 1347157); also: nearly all actives have a fitted effect of over 70% in size; also: potency is read from the fitted curve at half-maximal effect
Outline: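 Buffer 10 mM Tris-HCl pH 8.0, 0.01% Tween 20. Unlinked protease 25 nM; compound preincubation 15 min, RT, protected from light. Substrate Rhod110, 1.5 microM; ~15% conversion in 15 min.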

[2] = Confirmatory screen NINDS Rhodamine qHTS for Zika virus inhibitors (AID 1347161); also: nearly all actives have a fitted effect of over 60% in size; also: potency is read from the fitted curve at half-maximal effect;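 as to activity change, negative = inhibition: purified Zika NS2B-NS3 protease with linked NS2B cofactor domain and Rhodamine110 peptide substrate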
Outline: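 Purified NS2B-NS3 protease with the NS2B hydrophilic domain joined by a flexible linker (25 nM) in 10 mM Tris-HCl pH 8.0, 0.01% Tween 20, preincubated 15 min at RT with compound; Rhodamine110 peptide substrate 1.5 µM; fluorescence change over 15 min; 4-parameter Hill fit.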

[3] = ZIKV-mCherry secondary qHTS for Zika virus inhibitors (AID 1347158); also: top concentration of the series differs between compounds
Outline: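 Compounds were tested in Vero monkey kidney cells infected with recombinant mCherry-expressing Zika virus at MOI 1 for 48-72 h at 37 °C. Fixed cells were nuclear-stained and imaged, and infection rate was taken as the fraction of mCherry-positive cells.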

[4] = tested on: Zika virus NS2B-NS3 protease (linked); test: 384 well plate NINDS AMC confirmatory qHTS for Zika virus inhibitors (AID 1347163); also: nearly all actives have a fitted effect of over 50% in size; also: potency is read from the fitted curve at half-maximal effect;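 as to activity change, negative = inhibition: linked protease at 5 30 or 60 nM final depending on run; fluorescence of AMC released from Ac-VKTGKR-AMC peptide cleaved by the protease; top concentration of the series differs between compounds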
Outline: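 Fluorescence at 355/460 nm was read after 25 minutes of cleavage of 30 microM Ac-VKTGKR-AMC at room temperature, in the dark. Before substrate addition, compounds (up to 1 mM final) sat ~15 minutes with 5, 30 or 60 nM linked protease. Signals were normalized to no-enzyme and no-inhibitor wells.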

[5] = tested on: Zika virus NS2B-NS3 protease (linked construct); test: 384 well plate NINDS Rhodamine confirmatory qHTS for Zika virus inhibitors (AID 1347164);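 also: fluorescence from protease cleavage of Ac-LKRR-rhodamine 110 substrate; nearly all actives have a fitted effect of over 65% in size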; also: potency is read from the fitted curve at half-maximal effect; as to activity change, negative = inhibition: top concentration of the series differs between compounds
Outline: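 Linked protease at a final 5 nM, 30 nM or 60 nM was preincubated ~15 min with compounds, then given 10 microM Ac-LKRR-Rhodamine 110. Fluorescence (ex 485/em 538 nm) after 25 min in the dark at room temperature.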

[6] = Tertiary RLuc qRT-PCR qHTS assay for Zika virus inhibitors (AID 1347169); also: top concentration of the series differs between compounds; nearly all actives have a fitted effect of over 55% in size
Outline: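 Vero cells (1,000 per well) plated overnight at 37 degrees C, treated with compound in DMSO, then infected with recombinant ZIKV-RLuc (Cambodian) at MOI 1-2 for 48-72 hrs. Live-cell Renilla luciferase substrate added; luminescence read after 1-1.5 hrs.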

[7] = molecular target: Rap guanine nucleotide exchange factor 3 (Homo sapiens) (UniProt O95398); test: Confirmatory qHTS for antagonist of cAMP-regulated guanine nucleotide exchange factor 3 (EPAC1) (AID 1645880); also: potency is read from the fitted curve at half-maximal effect; nearly all actives have a fitted effect of over 55% in size
Outline: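 Released BODIPY-GDP fluoresces less than Rap1-bound BODIPY-GDP; the signal is followed at 480/540 nm at 5-min intervals over 30 min, after 5 min at room temperature. Reactions contain 100 nM EPAC1, 250 nM RAP1B-BODIPY-GDP and 50 uM GDP; results are normalized to ATA and DMSO.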

[8] = molecular target: Rap guanine nucleotide exchange factor 3 (Homo sapiens) (UniProt O95398); test: Confirmatory qHTS for agonist of cAMP-regulated guanine nucleotide exchange factor 3 (EPAC1) (AID 1645881);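 also: EPAC1 catalysed release of BODIPY-GDP from Rap1B seen as fluorescence loss; nearly all actives have a fitted effect of over 75% in size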
[9] = molecular target: Rap guanine nucleotide exchange factor 4 (Homo sapiens) (UniProt Q8WZA2); test: Confirmatory qHTS for agonist of cAMP-regulated guanine nucleotide exchange factor 4 (EPAC2) (AID 1645884);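 also: nucleotide exchange releases bodipy-GDP from Rap1 and this lowers its fluorescence; nearly all actives have a fitted effect of over 65% in size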
[10] = molecular target: Rap guanine nucleotide exchange factor 4 (Homo sapiens) (UniProt Q8WZA2); test: Confirmatory qHTS for antagonist of cAMP-regulated guanine nucleotide exchange factor 4 (EPAC2) (AID 1645885); also: nearly all actives have a fitted effect of over 25% in size
[11] = molecular target: Rap guanine nucleotide exchange factor 3 (Homo sapiens) (UniProt O95398); test: Counterscreen qHTS for antagonist of cAMP-regulated guanine nucleotide exchange factor 3 (EPAC1) (AID 1645888)
Outline: (§1)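 Rap1B–BODIPY-GDP (250 nM) with 50 uM GDP; compounds pin-transferred to 9.74 nM–152 uM final (activator) or from 7.32 nM upwards (inhibitor). Fluorescence Ex/Em 480/540 nm read at 5 and 30 min, then after adding cAMP or buffer, at room temperature.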

[12] = molecular target: Rap guanine nucleotide exchange factor 3 (Homo sapiens) (UniProt O95398); test: Counterscreen qHTS for agonist of cAMP-regulated guanine nucleotide exchange factor 3 (EPAC1) (AID 1645889); also: nearly all actives have a fitted effect of over 40% in size
Outline: as §1

[13] = molecular target: Calcium and integrin-binding protein 1 (Homo sapiens) (UniProt Q99828); test: Primary qHTS for Identification of Calcium Integrin Binding Protein 1 (CIB1) Competitor (AID 1508620);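 also: GST tagged CIB1 binding a fluorescein labelled alphaIIb integrin peptide tracer; top concentration of the series differs between compounds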
Outline: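 Fluorescence polarization competition: GST-tagged CIB1 (1 uM final) preincubated with compound 15 min at room temperature, then FITC-labelled alphaIIb peptide (100 nM final) added. After 15 min at room temperature, polarization read at Ex 480/Em 540.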

[14] = Confirmation and Secondary Assay for Modulators of Hemoglobin Beta Chain Splicing at IVS2 654 locus (AID 910);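 also: HeLa cells stably carrying EGFP split by mutant beta-globin IVS2-654 intron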
Outline: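 HeLa cells stably expressing EGFP interrupted by β-globin IVS2-654 intron, seeded overnight in Opti-MEM/2% FCS, then treated 2 days at 37 °C. Restored splicing read as total peak GFP intensity per well by laser scanning cytometry (488 nm excitation, 500–520 nm emission); 500 nM antisense PNA as control.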

[15] = Confirmation and Secondary Assay for Modulators of Hemoglobin Beta Chain Splicing at IVS2 705 locus (AID 930);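 also: HeLa cells stably expressing the EGFP-705 splicing reporter; GFP fluorescence per well restored by corrected splicing of the IVS2-705 intron in EGFP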
Outline: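 Secondary splice-site specificity test uses HeLa expressing CMV-driven EGFP interrupted by IVS2-705; cells were treated 2 days at 37C with 500 nM antisense PNA as positive control.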

[16] = qHTS Assay for Lipid Storage Modulators (AID 1519; calls by dose curve); details: Drosophila S3 cells, BODIPY lipid droplet/cell ratio, laser cytometry, cells loaded with oleic acid
Outline: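 Cells seeded at 5,000 per well were treated with compounds over a concentration series and loaded with oleic acid (400 uM, as added). Lipid droplet fluorescence (488 nm excitation, 500-530 nm channel) was read by laser-scanning cytometry and normalized to 20 uM Triacsin C.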

[17] = molecular target: Ubiquitin carboxyl-terminal hydrolase 1 (Homo sapiens) (UniProt O94782); test: Inhibitors of USP1/UAF1: Pilot qHTS (AID 504865); also: potency is read from the fitted curve at half-maximal effect; nearly all actives have a fitted effect of over 35% in size
Outline: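 USP1/UAF1 complex (1nM) preincubated with compound 15 min at room temperature, then Ub-Rho substrate (150nM final) added. Fluorescence read kinetically at 480/540 nm, 6 reads every 60 seconds. Buffer: 50mM HEPES pH 7.8, 0.5mM EDTA, 0.1 mg/ml BSA, 1mM TCEP, 0.01% Tween-20.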

[18] = molecular target: Cytochrome P450 2D6 (Homo sapiens) (UniProt P10635); test: Cytochrome P450 family 2 subfamily D member 6 (CYP2D6) small molecule antagonists: luciferase biochemical (cell-free) qHTS assay (AID 1645840; active = well fitted curve in the direction sought with a large enough effect in the repeat runs; an effect the other way counts as inactive or inconclusive; also: potency is read from the fitted curve at half-maximal effect; nearly all actives have a fitted effect of over 55% in size)
Outline: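 P450-Glo CYP2D6 system: proluciferin substrate converted by enzyme to luciferin, read by luminescence proportional to activity. Enzyme-substrate mix with compound 10 min at room temperature, then NADPH regeneration 1 h before detection reagent.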

[19] = molecular target: Cytochrome P450 2C9 (Homo sapiens) (UniProt P11712); test: Cytochrome P450 family 2 subfamily C member 9 (CYP2C9) small molecule antagonists: luciferase biochemical (cell-free) qHTS assay (AID 1645842; active = well fitted curve in the direction sought with a large enough effect in the repeat runs; an effect the other way counts as inactive or inconclusive; also: potency is read from the fitted curve at half-maximal effect; nearly all actives have a fitted effect of over 55% in size)
Outline: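 P450-Glo CYP2C9 system: proluciferin substrate with enzyme in mix containing 0.4% BSA, 10 min at room temperature, then NADPH regeneration solution added and incubated 1 h at 37C. Detection reagent stopped reaction; luminescence read after 20 min as RLU.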

Sequence of Rap guanine nucleotide exchange factor 3 (Homo sapiens) (O95398 whole entry, looked up): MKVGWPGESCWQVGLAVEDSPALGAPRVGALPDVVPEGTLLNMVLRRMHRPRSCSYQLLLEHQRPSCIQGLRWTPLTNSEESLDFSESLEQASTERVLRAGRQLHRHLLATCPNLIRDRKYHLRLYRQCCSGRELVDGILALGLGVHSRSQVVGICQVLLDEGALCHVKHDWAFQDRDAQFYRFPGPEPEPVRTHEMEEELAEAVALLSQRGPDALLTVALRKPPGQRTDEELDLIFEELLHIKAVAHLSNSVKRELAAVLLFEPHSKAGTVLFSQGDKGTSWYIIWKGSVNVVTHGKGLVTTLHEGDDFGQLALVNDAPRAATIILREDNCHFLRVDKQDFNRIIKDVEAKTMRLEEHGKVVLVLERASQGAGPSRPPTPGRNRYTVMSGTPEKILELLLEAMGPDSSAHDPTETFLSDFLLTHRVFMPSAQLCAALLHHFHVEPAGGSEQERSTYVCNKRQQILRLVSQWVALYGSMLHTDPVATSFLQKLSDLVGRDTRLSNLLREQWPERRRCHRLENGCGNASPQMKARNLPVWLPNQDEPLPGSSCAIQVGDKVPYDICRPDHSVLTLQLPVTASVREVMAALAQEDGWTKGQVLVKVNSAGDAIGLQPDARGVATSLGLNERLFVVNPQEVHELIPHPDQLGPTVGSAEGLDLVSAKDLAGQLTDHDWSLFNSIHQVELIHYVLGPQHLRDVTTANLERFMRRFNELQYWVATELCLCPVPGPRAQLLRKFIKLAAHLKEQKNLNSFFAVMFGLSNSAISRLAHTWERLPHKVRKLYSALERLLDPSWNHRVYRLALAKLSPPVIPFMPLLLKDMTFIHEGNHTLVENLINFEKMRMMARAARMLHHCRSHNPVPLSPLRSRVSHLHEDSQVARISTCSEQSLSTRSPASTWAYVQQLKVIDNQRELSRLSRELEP
Sequence of Rap guanine nucleotide exchange factor 4 (Homo sapiens) (Q8WZA2 whole entry, looked up): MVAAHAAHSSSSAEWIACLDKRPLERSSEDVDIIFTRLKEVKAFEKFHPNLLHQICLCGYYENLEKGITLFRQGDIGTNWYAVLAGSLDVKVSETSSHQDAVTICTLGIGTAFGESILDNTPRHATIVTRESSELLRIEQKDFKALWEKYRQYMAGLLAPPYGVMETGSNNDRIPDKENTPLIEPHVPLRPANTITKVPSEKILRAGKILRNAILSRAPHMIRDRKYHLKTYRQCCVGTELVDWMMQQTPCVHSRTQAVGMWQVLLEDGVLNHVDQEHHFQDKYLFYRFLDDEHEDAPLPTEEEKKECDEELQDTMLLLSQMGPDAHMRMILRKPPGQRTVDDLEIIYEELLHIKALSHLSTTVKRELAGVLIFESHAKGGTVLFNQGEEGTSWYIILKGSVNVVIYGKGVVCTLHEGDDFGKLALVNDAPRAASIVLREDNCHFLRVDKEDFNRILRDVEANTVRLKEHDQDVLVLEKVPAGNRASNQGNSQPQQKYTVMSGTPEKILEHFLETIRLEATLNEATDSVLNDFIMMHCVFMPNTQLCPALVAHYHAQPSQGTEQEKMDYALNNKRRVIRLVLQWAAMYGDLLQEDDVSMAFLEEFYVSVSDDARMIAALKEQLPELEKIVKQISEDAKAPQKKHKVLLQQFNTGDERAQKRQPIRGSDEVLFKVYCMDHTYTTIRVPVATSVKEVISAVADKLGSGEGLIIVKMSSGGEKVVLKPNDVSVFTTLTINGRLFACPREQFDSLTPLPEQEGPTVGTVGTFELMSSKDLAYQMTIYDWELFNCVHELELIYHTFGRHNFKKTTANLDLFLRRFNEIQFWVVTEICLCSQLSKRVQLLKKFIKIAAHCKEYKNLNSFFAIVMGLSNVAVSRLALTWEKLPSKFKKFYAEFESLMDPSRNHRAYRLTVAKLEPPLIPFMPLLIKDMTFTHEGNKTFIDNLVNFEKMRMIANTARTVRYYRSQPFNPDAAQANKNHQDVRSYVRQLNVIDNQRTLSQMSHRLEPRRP
Sequence of Cytochrome P450 2D6 (Homo sapiens) (P10635 whole entry, looked up): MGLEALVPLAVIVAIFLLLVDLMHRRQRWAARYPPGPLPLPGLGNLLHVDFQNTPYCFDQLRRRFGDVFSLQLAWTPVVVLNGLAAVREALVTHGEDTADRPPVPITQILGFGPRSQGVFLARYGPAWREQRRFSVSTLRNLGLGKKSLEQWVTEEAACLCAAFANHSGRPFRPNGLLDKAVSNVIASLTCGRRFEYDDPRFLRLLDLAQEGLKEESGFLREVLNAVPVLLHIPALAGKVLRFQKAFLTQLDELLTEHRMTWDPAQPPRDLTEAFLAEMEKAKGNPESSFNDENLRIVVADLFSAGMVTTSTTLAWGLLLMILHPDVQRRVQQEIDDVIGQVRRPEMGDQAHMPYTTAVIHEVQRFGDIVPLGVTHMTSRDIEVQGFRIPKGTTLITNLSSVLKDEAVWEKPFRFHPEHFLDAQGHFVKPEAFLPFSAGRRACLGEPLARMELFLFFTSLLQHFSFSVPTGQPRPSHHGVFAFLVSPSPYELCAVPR
Sequence of Ubiquitin carboxyl-terminal hydrolase 1 (Homo sapiens) (O94782 whole entry, looked up): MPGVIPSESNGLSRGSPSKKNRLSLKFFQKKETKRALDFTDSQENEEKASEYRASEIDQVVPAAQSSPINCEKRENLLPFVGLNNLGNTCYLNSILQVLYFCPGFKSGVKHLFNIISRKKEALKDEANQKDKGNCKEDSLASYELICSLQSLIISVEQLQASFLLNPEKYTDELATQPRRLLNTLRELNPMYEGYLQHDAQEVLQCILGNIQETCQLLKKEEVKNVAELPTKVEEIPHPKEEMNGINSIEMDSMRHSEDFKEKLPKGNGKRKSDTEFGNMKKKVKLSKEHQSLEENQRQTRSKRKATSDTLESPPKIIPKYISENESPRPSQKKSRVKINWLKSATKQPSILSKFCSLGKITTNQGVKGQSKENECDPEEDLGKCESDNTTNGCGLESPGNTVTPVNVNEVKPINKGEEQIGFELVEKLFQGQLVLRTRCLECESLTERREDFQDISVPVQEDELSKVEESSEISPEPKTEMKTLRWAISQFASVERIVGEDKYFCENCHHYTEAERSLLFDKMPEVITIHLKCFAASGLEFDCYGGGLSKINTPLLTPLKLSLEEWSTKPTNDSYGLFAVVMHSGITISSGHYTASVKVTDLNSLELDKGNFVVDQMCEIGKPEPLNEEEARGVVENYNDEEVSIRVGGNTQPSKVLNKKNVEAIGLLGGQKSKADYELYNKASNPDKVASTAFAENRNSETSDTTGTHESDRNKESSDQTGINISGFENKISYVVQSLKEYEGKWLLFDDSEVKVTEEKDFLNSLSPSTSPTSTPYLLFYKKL
Sequence of Calcium and integrin-binding protein 1 (Homo sapiens) (Q99828 whole entry, looked up): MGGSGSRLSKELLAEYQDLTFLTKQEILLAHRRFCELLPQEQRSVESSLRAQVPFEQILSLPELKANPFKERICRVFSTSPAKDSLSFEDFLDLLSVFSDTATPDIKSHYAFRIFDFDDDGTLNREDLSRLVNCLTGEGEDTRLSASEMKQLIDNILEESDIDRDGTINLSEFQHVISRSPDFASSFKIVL
Sequence of Cytochrome P450 2C9 (Homo sapiens) (P11712 whole entry, looked up): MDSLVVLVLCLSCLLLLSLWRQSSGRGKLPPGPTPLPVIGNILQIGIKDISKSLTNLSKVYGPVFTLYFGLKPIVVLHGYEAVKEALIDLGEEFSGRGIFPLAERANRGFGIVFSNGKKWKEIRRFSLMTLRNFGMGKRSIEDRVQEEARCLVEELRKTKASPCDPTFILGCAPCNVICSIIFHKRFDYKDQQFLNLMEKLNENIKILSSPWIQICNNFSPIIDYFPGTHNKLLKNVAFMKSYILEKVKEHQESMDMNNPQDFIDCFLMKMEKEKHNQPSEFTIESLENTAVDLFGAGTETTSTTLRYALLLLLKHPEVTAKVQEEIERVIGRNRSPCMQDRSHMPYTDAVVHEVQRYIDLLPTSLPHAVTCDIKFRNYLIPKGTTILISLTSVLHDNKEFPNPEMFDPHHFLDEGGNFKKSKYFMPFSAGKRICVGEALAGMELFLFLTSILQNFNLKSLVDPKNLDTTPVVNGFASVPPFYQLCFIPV

CCOC(=O)c1ccc(CN(Cc2ccccc2C)S(=O)(=O)c2ccc(F)c(C(=O)Nc3cccc(OC)c3)c2)cc1
Potency [1]: inactive | Potency [2]: inactive

COc1ccc(NS(=O)(=O)c2ccc3c(c2)[C@H]2C=CC[C@H]2[C@@H](c2ccc(C(=O)O)cc2)N3)cc1
Potency [1]: 20 µM (active) | Potency [3]: inactive | Potency [2]: 3.16 µM (active) | Potency [4]: 79.4 µM (active) | Potency [5]: 20 µM (active) | Potency [6]: inactive | Potency [7]: 19 µM (active) | outcome [8]: inactive | outcome [9]: inactive | Potency [10]: inactive | outcome [11]: inactive | Potency [12]: inactive

O=C(Nc1ccc(C(=O)OCc2cc(=O)n3nc(C4CC4)sc3n2)cc1)c1cccc(F)c1
Potency [1]: inactive | Potency [2]: inactive

CCS(=O)(=O)c1cccc(C(=O)Nc2ccc(-c3nc4ccccc4s3)c(O)c2)c1
Potency [1]: 25.1 µM (active) | Potency [2]: 15.8 µM (active) | Potency [4]: inactive | Potency [5]: 14.1 µM (active) | Potency [6]: inactive

COc1ccc2c(c1)Oc1nc(-c3ccc(C)s3)nc(SCC(=O)Nc3cccc(C(=O)O)c3)c1C2
Potency [1]: 5.01 µM (active) | Potency [3]: inactive | Potency [2]: 5.62 µM (active) | Potency [6]: inactive | outcome [13]: inactive

Nc1c(N=Nc2ccc([N+](=O)[O-])cc2)c(S(=O)(=O)O)cc2cc(S(=O)(=O)O)c(/C=C/c3ccccc3)c(O)c12
Potency [1]: 3.16 µM (active) | Potency [2]: 2.82 µM (active) | Potency [4]: 79.4 µM (active) | Potency [5]: 14.1 µM (active)

CCOC(=O)c1ccc(N2C(=O)c3n[nH]c(-c4cccs4)c3C2c2ccc(C(C)(C)C)cc2)cc1 (configuration not stated)
Potency [1]: 20 µM (active) | Potency [2]: 15.8 µM (active) | Potency [4]: inactive

Cc1csc2nc(COC(=O)c3ccc(NC(=O)c4ccccc4Br)cc3)cc(=O)n12
Potency [1]: inactive | Potency [2]: inactive

O=C1c2ccc(O)c(O)c2C(=O)c2c(O)ccc(O)c21
outcome [14]: inactive | outcome [15]: inactive | activity change, negative = inhibition ([16]; at 57.5 µM (top of the series)): 6.47% (inactive) | max response ([16]; measured here: cell count channel max response): -10.7% | max response ([16]; measured here: lipid channel max response): -3.59% | Potency [17]: 79.4 µM (active) | Potency [1]: 12.6 µM (active) | Potency [3]: inactive | Potency [2]: 5.62 µM (active) | Potency [4]: 31.6 µM (active) | Potency [5]: inactive | Potency [18]: 21.3 µM (active) | Potency [19]: 19 µM (active)

CCOC(=O)c1ccc(NC(=O)c2nc(SCc3ccccc3F)ncc2Cl)cc1
Potency [1]: inactive | Potency [2]: inactive

CCc1ccc(S(=O)(=O)Nc2cc3c(C(=O)OCc4ccccc4)c(C)oc3c3ccccc23)cc1
Potency [1]: inactive | Potency [2]: inactive

From PubChem BioAssay (NCATS)
